Measurements published in PubChem BioAssay (Tox21).
Results filed as inconclusive are left out. Active and inactive are the calls of the source. Unless noted, calls follow the shape of the dose curve; as a rule, active = well fitted curve in the direction sought with a large enough effect in the repeat runs; inconclusive = weak or mixed curves; inactive = no such curve, though single readings can be large; an effect the other way counts as inactive or inconclusive.

Key:
[1] = qHTS assay to identify small molecule agonists of the peroxisome proliferator-activated receptor delta (PPARd) signaling pathway - cell viability counter screen (AID 743211); also: nearly all actives have a fitted effect of over 55% in size
In short: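 PPARd-bla HEK293H cells (UAS-beta-lactamase reporter) were treated with compounds for 17 h at 37 C. Viability was then read in the same wells by CellTiter-Glo luminescence after 30 min at room temperature.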

[2] = qHTS assay to identify small molecule agonists of the farnesoid-X-receptor (FXR) signaling pathway - cell viability counter screen (AID 743218); also: nearly all actives have a fitted effect of over 45% in size
In short: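 Readout: CellTiter-Glo luminescence, 30 min RT, multiplexed after the FXR-bla FRET reading. HEK 293T FXR-UAS-bla cells received compound 5 h post-plating and were incubated 16 h at 37 C.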

[3] = qHTS assay to identify small molecule antagonists of the farnesoid-X-receptor (FXR) signaling pathway - cell viability counter screen (AID 743221; active = well fitted cell-killing curve with a large enough effect in the repeat runs, not every such curve was filed as active; also: nearly all actives have a fitted effect of over 50% in size)
In short: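 FXR-UAS-bla HEK 293T cells were treated with test compounds plus chenodeoxycholic acid (50 uM final) for 16 h at 37 C. Cell viability in the same wells was then read as CellTiter-Glo luminescence after 30 min at room temperature.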

[4] = molecular target: Vitamin D3 receptor (Homo sapiens) (UniProt P11473); test: qHTS assay to identify small molecule agonists of the vitamin D receptor (VDR) signaling pathway (AID 743222; calls by dose curve)
Sequence of Vitamin D3 receptor (Homo sapiens) (P11473 whole entry, looked up): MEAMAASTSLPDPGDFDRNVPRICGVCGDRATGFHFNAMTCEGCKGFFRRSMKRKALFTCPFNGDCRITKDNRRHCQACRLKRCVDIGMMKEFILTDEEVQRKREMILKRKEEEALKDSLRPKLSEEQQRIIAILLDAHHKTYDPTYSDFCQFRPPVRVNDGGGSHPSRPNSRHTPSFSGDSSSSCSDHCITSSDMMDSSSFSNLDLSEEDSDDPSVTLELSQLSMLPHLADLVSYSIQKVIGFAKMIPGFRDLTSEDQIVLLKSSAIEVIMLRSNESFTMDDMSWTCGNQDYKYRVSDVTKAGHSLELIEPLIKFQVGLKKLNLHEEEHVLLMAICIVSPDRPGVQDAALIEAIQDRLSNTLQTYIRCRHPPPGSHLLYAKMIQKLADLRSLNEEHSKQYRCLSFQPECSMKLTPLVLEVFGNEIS
In short: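 Following 4 h attachment at 37C, VDR-bla cells (2,000 per well) received DMSO-dissolved compounds or controls. After 16 h incubation, LiveBLAzer B/G FRET substrate was added and fluorescence read 2 h later at room temperature.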

[5] = molecular target: Peroxisome proliferator-activated receptor delta (Homo sapiens) (UniProt Q03181); test: qHTS assay to identify small molecule agonists of the peroxisome proliferator-activated receptor delta (PPARd) signaling pathway (AID 743212; calls by dose curve)
Sequence of Peroxisome proliferator-activated receptor delta (Homo sapiens) (Q03181 whole entry, looked up): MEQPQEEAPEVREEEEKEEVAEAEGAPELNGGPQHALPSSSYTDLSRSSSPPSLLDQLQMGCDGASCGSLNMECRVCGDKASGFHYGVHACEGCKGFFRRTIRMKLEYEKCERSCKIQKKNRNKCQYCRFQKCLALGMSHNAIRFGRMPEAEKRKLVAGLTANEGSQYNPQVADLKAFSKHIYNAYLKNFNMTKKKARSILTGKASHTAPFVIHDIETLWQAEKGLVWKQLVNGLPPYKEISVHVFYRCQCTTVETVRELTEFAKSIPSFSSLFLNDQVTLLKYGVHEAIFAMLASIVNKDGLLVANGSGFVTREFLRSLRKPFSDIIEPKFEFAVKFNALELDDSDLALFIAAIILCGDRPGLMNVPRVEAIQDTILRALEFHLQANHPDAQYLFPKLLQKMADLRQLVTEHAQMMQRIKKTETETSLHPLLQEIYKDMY
In short: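 Beta-lactamase reporter readout: a ratiometric FRET signal from the LiveBLAzer substrate after 2 h at room temperature. Compound exposure at 37 °C in PPARδ-bla HEK293H cells driven by an upstream activator sequence.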

[6] = qHTS assay to identify small molecule antagonists of the peroxisome proliferator-activated receptor delta (PPARd) signaling pathway - cell viability counter screen (AID 743213); also: nearly all actives have a fitted effect of over 50% in size
In short: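 Luminescence from CellTiter-Glo, added after the bla read and incubated 30 min at room temperature, gives viability of HEK293H PPARd-bla cells exposed to compounds for 17 h at 37 C with 300 nM L165041.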

[7] = molecular target: Peroxisome proliferator-activated receptor delta (Homo sapiens) (UniProt Q03181); test: qHTS assay to identify small molecule antagonists of the peroxisome proliferator-activated receptor delta (PPARd) signaling pathway (AID 743215; active = well fitted inhibition curve with a large enough effect in the signal ratio in the repeat runs, not every such curve was filed as active; the % refers to the signal ratio;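 also: cells stimulated with agonist L165041 at 300 nM final during compound exposure; series mostly up to about 62 µM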)
In short: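 Fluorescence from cleaved LiveBLAzer B/G FRET substrate (2 h, room temperature) reports PPARd-driven beta-lactamase in HEK293H UAS-bla cells. Cells had been treated 17 h at 37 C with compound plus 300 nM final L165041.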

[8] = molecular target: Bile acid receptor (Homo sapiens) (UniProt Q96RI1); test: qHTS assay to identify small molecule antagonists of the farnesoid-X-receptor (FXR) signaling pathway (AID 743217; active = well fitted inhibition curve with a large enough effect in the signal ratio in the repeat runs, not every such curve was filed as active; the % refers to the signal ratio)
Sequence of Bile acid receptor (Homo sapiens) (Q96RI1 whole entry, looked up): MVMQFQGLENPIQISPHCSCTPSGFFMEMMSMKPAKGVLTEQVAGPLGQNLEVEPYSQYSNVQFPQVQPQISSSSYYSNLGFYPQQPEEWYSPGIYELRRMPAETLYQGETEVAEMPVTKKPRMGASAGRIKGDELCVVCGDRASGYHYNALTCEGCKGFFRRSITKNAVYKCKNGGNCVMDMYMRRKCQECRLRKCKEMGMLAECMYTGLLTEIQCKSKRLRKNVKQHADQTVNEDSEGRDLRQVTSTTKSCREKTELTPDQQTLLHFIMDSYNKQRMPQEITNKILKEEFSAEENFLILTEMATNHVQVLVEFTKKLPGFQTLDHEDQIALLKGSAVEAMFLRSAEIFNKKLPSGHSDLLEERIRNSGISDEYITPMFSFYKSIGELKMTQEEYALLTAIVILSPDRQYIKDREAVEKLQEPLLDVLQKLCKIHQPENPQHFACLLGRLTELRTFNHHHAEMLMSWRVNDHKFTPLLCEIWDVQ
In short: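 FRET fluorescence after 2 h room-temperature LiveBLAzer loading gives the readout. Prior step: FXR-bla HEK 293T cells, seeded and incubated 5 h, received test compounds plus 50 uM final CDCA for 16 h at 37 °C.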

[9] = molecular target: Bile acid receptor (Homo sapiens) (UniProt Q96RI1); test: qHTS assay to identify small molecule agonists of the farnesoid-X-receptor (FXR) signaling pathway (AID 743220; active = well fitted activation curve with a large enough effect in the signal ratio in the repeat runs, not every such curve was filed as active; the % refers to the signal ratio)
In short: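 FXR-UAS-bla HEK 293T cells carrying a UAS-driven beta-lactamase reporter were plated for 5 h at 37C/5% CO2, then exposed to DMSO-dissolved Tox21 10K compounds for 16 h at 37C. A LiveBLAzer B/G FRET substrate was loaded for 2 h at room temperature before fluorescence reading.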

[10] = molecular target: Vitamin D3 receptor (Homo sapiens) (UniProt P11473); test: qHTS assay to identify small molecule antagonists of the vitamin D receptor (VDR) signaling pathway (AID 743223; active = well fitted inhibition curve with a large enough effect in the signal ratio in the repeat runs, not every such curve was filed as active; the % refers to the signal ratio)
In short: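 VDR-bla cells were plated, incubated 4 h at 37C, then given compound and 1alpha,25-dihydroxyvitamin D3 (3 nM final). After 16 h at 37C, LiveBLAzer B/G FRET substrate was added for 2 h at room temperature and fluorescence read.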

Measured: Potency

CO[C@]12C[C@@H](COC(=O)c3cncc(Br)c3)CN(C)[C@@H]1Cc1cn(C)c3cccc2c13
inactive: [1] | [2] | [3] | [4]

O=C(O)Cc1ccc(CCNS(=O)(=O)c2ccc(Cl)cc2)cc1
not listed: [1] | [4] | [10]
inactive: all other assays above

CN(C)CCCNCCCN(C)C
inactive: [1] | [2] | [3] | [10]

C[N+](C)(C)CCCCCC[N+](C)(C)C
inactive: [5] | [6] | [7] | [8] | [2] | [9]

Nc1c[n+](N2CCOCC2)no1
not listed: [1] | [4] | [10]
inactive: all other assays above

CCCCCCOC(=O)CCCCC(=O)OCCCCCC
inactive: [5] | [6] | [7] | [8] | [9] | [4]

O=C(O)CCCl
inactive: [1] | [2] | [3] | [4]

CC(C)(C)c1nnc(NS(=O)(=O)c2ccccc2)s1
not listed: [1] | [8] | [9]
inactive: all other assays above

CN1CC(=O)NC1=N
not listed: [1] | [3]
inactive: all other assays above

CS(=O)(=O)O
inactive: [1] | [8] | [9] | [3] | [4] | [10]

Cc1ccc(Cl)cc1Cl
inactive: [1] | [6] | [2] | [4] | [10]

CC(C(=O)O)c1ccc(CC2CCCC2=O)cc1 (stereo unspecified)
not listed: [1] | [8]
inactive: all other assays above

O=C1CCCC(=O)C1
inactive: [1] | [8] | [9] | [3] | [4] | [10]

CCCc1cc(C(N)=S)ccn1
inactive: [1] | [3]

OCCOc1ccc(OCCO)cc1
inactive: [1] | [8] | [2] | [3] | [4] | [10]

CN1C(=O)N(C)C(O)C1O (stereo unspecified)
not listed: [1] | [8] | [9]
inactive: all other assays above

O=C1OC(=O)C2CCCCC12 (stereo unspecified)
inactive: [1] | [2] | [3] | [4] | [10]

CCCCCCCCCCCCCCCCC
not listed: [1]
inactive: all other assays above

CCOC(=O)c1cccc(N)c1
not listed: [1] | [8] | [9]
inactive: all other assays above

Cc1[nH]c(=O)c(C#N)cc1-c1ccc2nccn2c1
not listed: [1] | [8] | [9]
inactive: all other assays above
